Screens as filed in PubChem BioAssay.
miR-122 inh = raises miR-122 sensor activity in Huh7 cells | Huh7 psiCHECK-miR122 Renilla luciferase sensor, 48 h | activation, % at 12.5 µM | hit rate 0.14% among 340,000 | AID 623901;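 active means mean activation of 30% or more, with every replicate also reaching 30%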;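 further: 0% = median of neutral control wells and 100% = median of positive control wells; higher luciferase signal means stronger suppression of miR-122 activity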
Starred values were filed as active, the others as inactive. This is one part of a sample in which hits are shown more often than they occur.

Screening C[C@@H]1CN([C@H](C)CO)S(=O)(=O)c2ccc(C3=CCCCC3)cc2O[C@H]1CN(C)S(C)(=O)=O returned miR-122 inh 6.
CCC(=O)Nc1ccc2c(c1)C(=O)N(C)C[C@H](OC)[C@@H](C)CN(Cc1ccccc1OC)[C@@H](C)CO2 was read as miR-122 inh -4.
`COc1ccc(S(=O)(=O)N(C)C[C@H]2Oc3ccc(NC(=O)Nc4ccc(C(F)(F)F)cc4)cc3C(=O)N([C@H](C)CO)C[C@H]2C)cc1` gave miR-122 inh -136.
For C[C@H](CO)N1C[C@H](C)[C@H](CN(C)Cc2ccncc2)Oc2ncc(C#Cc3ccc(F)cc3)cc2C1=O the results were miR-122 inh -9.
`O=CN1CCN(C(=O)c2ccccc2F)CC1` gave miR-122 inh 34*.
For Cc1ccc(-c2cnc3c(c2)C(=O)N([C@@H](C)CO)C[C@H](C)[C@H](CN(C)C(=O)Cc2cccnc2)O3)cc1 the results were miR-122 inh 10.
For O=C1CC(c2ccco2)CC(O)=C1C=Nc1cc(Cl)ccc1O (stereo unspecified) the results were miR-122 inh 31*.
`CCCNC(=O)N(C)C[C@@H]1Oc2cc(-c3ccccc3)ccc2S(=O)(=O)N([C@H](C)CO)C[C@@H]1C` gave miR-122 inh -6.
CCCNC(=O)N(C)C[C@@H]1Oc2cc(C#Cc3cccc(F)c3)ccc2S(=O)(=O)N([C@@H](C)CO)C[C@@H]1C was read as miR-122 inh -4.
Screening COc1ccc(CN(C)C[C@@H]2OCCCC[C@@H](C)Oc3ccc(NC(=O)c4ccccc4)cc3C(=O)N([C@H](C)CO)C[C@@H]2C)cc1 returned miR-122 inh -95.
For C[C@@H]1CN([C@@H](C)CO)C(=O)c2cc(-c3cccc(F)c3)cnc2O[C@H]1CN(C)CC1CCCC1 the results were miR-122 inh 10.
`C[C@H](CO)N1C[C@H](C)[C@H](CN(C)Cc2cncnc2)Oc2cc(-c3ccccc3)ccc2S1(=O)=O` gave miR-122 inh 2.
`C[C@H]1CN([C@@H](C)CO)S(=O)(=O)c2ccc(C#CCN(C)C)cc2O[C@@H]1CN(C)C(=O)CN(C)C` gave miR-122 inh 4.
For C[C@H]1CN([C@@H](C)CO)C(=O)c2cc(-c3ccc(F)cc3)cnc2O[C@H]1CN(C)C(=O)c1cccnc1 the results were miR-122 inh 5.
Screening C[C@@H]1CN([C@@H](C)CO)S(=O)(=O)c2ccc(C#Cc3ccccc3)cc2O[C@@H]1CN(C)C(=O)Nc1ccc2c(c1)OCO2 returned miR-122 inh -1.
For CCCN1C[C@@H](C)[C@H](OC)CN(C)C(=O)c2ccc(NC(=O)COC)cc2OC[C@@H]1C the results were miR-122 inh -9.
C[C@H]1CN([C@@H](C)CO)C(=O)c2cc(-c3cncnc3)cnc2O[C@@H]1CN(C)Cc1cncnc1 was read as miR-122 inh 6.
Screening C[C@@H]1CN([C@H](C)CO)S(=O)(=O)c2ccc(C#CC3CC3)cc2O[C@H]1CN(C)C(=O)C1CC1 returned miR-122 inh -10.
`COC(=O)C[C@@H]1CC[C@@H]2[C@@H](COc3ccc(NC(=O)Nc4cccc(C#N)c4)cc3C(=O)N2C)O1` gave miR-122 inh 48*.
COc1cccc(C#Cc2ccc3c(c2)O[C@H](CN(C)C(=O)c2ccccn2)[C@H](C)CN([C@H](C)CO)S3(=O)=O)c1 was read as miR-122 inh 6.
COc1ccc(CN(C)C[C@H]2OCCCC[C@H](C)Oc3ccc(NC(=O)Nc4ccc(C(F)(F)F)cc4)cc3C(=O)N([C@@H](C)CO)C[C@@H]2C)cc1 was read as miR-122 inh 31*.
For COc1cccc(C#Cc2cnc3c(c2)C(=O)N([C@@H](C)CO)C[C@H](C)[C@@H](CN(C)C(=O)C2CCCCC2)O3)c1 the results were miR-122 inh -2.
CCOC(=O)CSc1nnnn1-c1cccc2ccccc12 was read as miR-122 inh 38*.
COc1cccc(C(=O)Nc2ccc3c(c2)C(=O)N(C)[C@@H]2CC[C@@H](CC(=O)N[C@H](C)c4ccccc4)O[C@@H]2CO3)c1 was read as miR-122 inh 47*.
`CC(C)NC(=O)N(C)C[C@@H]1Oc2cc(C3=CCCCC3)ccc2S(=O)(=O)N([C@@H](C)CO)C[C@@H]1C` gave miR-122 inh 1.
Screening CC(=O)N(C)C[C@@H]1Oc2cc(/C=C/c3ccccc3)ccc2S(=O)(=O)N([C@H](C)CO)C[C@H]1C returned miR-122 inh -8.
Screening C[C@H](CO)N1C[C@H](C)[C@@H](CN(C)C(=O)c2cccnc2)Oc2ncc(-c3ccc(C(=O)N(C)C)cc3)cc2C1=O returned miR-122 inh -5.
Screening C[C@@H]1CN([C@H](C)CO)S(=O)(=O)c2ccc(C#CC3CC3)cc2O[C@@H]1CN(C)Cc1ccccn1 returned miR-122 inh -22.
`COCC(=O)N(C)C[C@H]1Oc2cc(C#CC(C)C)ccc2S(=O)(=O)N([C@H](C)CO)C[C@H]1C` gave miR-122 inh 21.
Screening C[C@H](O)C#Cc1cnc2c(c1)C(=O)N([C@H](C)CO)C[C@@H](C)[C@H](CN(C)Cc1cncnc1)O2 returned miR-122 inh -1.
`Cc1ccccc1-c1cnc2c(c1)C(=O)N([C@H](C)CO)C[C@@H](C)[C@@H](CN(C)C(=O)c1ccccc1)O2` gave miR-122 inh 5.
Screening COc1ccc(NC(=O)N(C)C[C@@H]2Oc3ncc(C4=CCCC4)cc3C(=O)N([C@@H](C)CO)C[C@H]2C)cc1 returned miR-122 inh 2.
